In PubChem BioAssay AID1961 (Sanford-Burnham Center for Chemical Genomics, 2009):
The campaign covered roughly 290,000 compounds. About 140 (0.048%) were called active. This is one part of a sample in which actives are shown more often than they occur.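 The calls were made as follows: active = activation above 40% with more than 50 cells counted in the well; inconclusive = wells holding fewer than 50 cells, flagged as toxic or sparse; inactive = the rest.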

Key:
[1] = GPR55 agonists via beta-arrestin recruitment, primary screen, imaging, U2OS cells, beta-arrestin-GFP redistribution (AID 1961); conditions: measured here: cytotoxicity, cells analyzed, at 10 µM;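 also: U2OS osteosarcoma cells stably expressing GPR55 and beta-arrestin-GFP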;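 as to activation: plate controls were DMSO negative control for no effect and LPI positive control for full effect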
[2] = biological target: G-protein coupled receptor 55 (Homo sapiens) (UniProt Q9Y2T6); assay: as above; conditions: at 10 µM, stronger effect = higher value
Sequence of G-protein coupled receptor 55 (Homo sapiens) (Q9Y2T6 whole entry, looked up): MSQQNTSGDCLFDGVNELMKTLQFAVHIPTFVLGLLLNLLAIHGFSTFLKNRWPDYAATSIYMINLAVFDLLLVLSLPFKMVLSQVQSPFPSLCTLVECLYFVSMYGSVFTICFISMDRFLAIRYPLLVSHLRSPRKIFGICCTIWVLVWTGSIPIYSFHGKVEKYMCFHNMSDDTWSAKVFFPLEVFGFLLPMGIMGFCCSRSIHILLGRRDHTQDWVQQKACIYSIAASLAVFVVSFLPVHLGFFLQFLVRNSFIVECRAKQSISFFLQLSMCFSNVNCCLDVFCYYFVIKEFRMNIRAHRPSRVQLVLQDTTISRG

| SMILES | cell count [1] [cells] | activation [2] |
| --- | --- | --- |
| CN1/C(=C\C=C2C(=O)NC(=O)NC2=O)C(C)(C)c2ccccc21 | 294 | 0.4% (inactive) |
| N[C@@H](Cc1c[nH]c2ccccc12)c1nnc(SCc2ccc(Cl)cc2)o1 | 304 | 0.1% (inactive) |
| CN1/C(=C\C=C2C(=O)NC(=S)NC2=O)C(C)(C)c2ccccc21 | 268 | 57.7% (active) |
| CC(=Nc1ccccc1N)c1c(O)n(C)c(=O)[nH]c1=O | 323 | 0.7% (inactive) |
| CN1/C(=C\C=Nc2ccccc2)C(C)(C)c2ccccc21 | 360 | -0.1% (inactive) |
